Where “and” joins values, the source holds several entries; their conditions need not be identical. Equal values may be shown once. Calls of active or inactive are those of the source. Unless noted, no rule for the calls is given here.

A short description of assay [1]: A549 cell viability effects, profiling panel, calcein-AM fluorescence, 48 h, basal (AID 1162). Also: test concentration not given here. The note with it: higher = more signal.
The nature of assay [2]: adipocyte viability effects, profiling panel, cell-based, 3T3-L1 adipocytes, calcein-AM fluorescence, 48 h, basal (AID 1163). Also: test concentration not given here. The note with it: 3T3-L1 adipocytes viability, higher = more signal.
Assay [3] is described as follows: HepG2 cell viability effects, profiling panel, calcein-AM fluorescence, 48 h, basal (AID 1164). Also: test concentration not given here. The note with it: higher = more signal.
Assay [4] in a line: MM1S cell viability effects, profiling panel, calcein-AM fluorescence, 48 h, basal (AID 1165).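 Also: viability of MM1S multiple myeloma cells under basal unstimulated conditions; test concentration not given here.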 Conditions: higher = more signal.
Assay [5] can be described thus: basal RPMI8226 viability, no added stimulus, profiling panel, cell-based, calcein-AM fluorescence, 48 h, PK04 Diversity Set (AID 1166).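 Also: cells grown under basal conditions without added stimulus; test concentration not given here.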 Conditions: RPMI8226 myeloma viability, higher = more signal.
Assay [6] can be described thus: basal HepG2 mitochondrial membrane potential changes, profiling panel, cell-based, JC-1 fluorescence, 24 h, 100 nL compound (AID 1167). Also: test concentration not given here. The note with it: higher = more signal.
Assay [7] in a line: basal 3T3-L1 adipocyte mitochondrial potential changes, profiling panel, cell-based, JC-1 fluorescence, 3T3-L1 adipocytes, 24 h, 100 nL compound (AID 1168). Also: test concentration not given here. Conditions: JC-1 mitochondrial fluorescence, higher = more signal, called active from +8 up or from −8 down.
Assay [8] can be described thus: basal RPMI8226 mitochondrial membrane potential changes, profiling panel, cell-based, JC-1 fluorescence, 24 h, 100 nL compound (AID 1169). Also: test concentration not given here. The note with it: RPMI8226 myeloma, JC-1 mitochondrial potential fluorescence, higher = more signal.
Assay [9] in a line: basal MM1S mitochondrial membrane potential changes, profiling panel, cell-based, JC-1 fluorescence, 24 h, 100 nL compound (AID 1170). Also: test concentration not given here. The note with it: higher = more signal.
A short description of assay [10]: A549 lung cancer cell viability effects, profiling panel, resazurin fluorescence, 24 h, PK04 Diversity Set (AID 1171). Also: test concentration not given here. Conditions: higher = more signal, called active from +8 up or from −8 down. (Alamar Blue is a resazurin reagent that responds to reducing activity.)
The nature of assay [11]: HepG2 liver cancer cell viability effects, profiling panel, resazurin fluorescence, 24 h, PK04 Diversity Set (AID 1172). Also: test concentration not given here. Conditions: higher = more signal.
Assay [12] in a line: basal S. cerevisiae growth modulation, no modifier, primary screen, OD600, strain BY4716, 24 h, basal condition (AID 1173). The note with it: OD600, 24 h, higher = more signal, called active from +8 up or from −8 down.
A short description of assay [13]: MM1S myeloma cell viability, profiling panel, resazurin fluorescence, basal, 24 h, PK04 Diversity Set (AID 1174).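 Also: MM1S multiple myeloma cell line; test concentration not given here.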 The note with it: higher = more signal, called active from +8 up or from −8 down.
Assay [14] concerns the target Dihydroorotate dehydrogenase (quinone), mitochondrial (Plasmodium falciparum (isolate 3D7)) (UniProt Q08210). The experiment in a line: PfDHODH enzyme inhibitors, primary screen, biochemical, C-terminal His tag, absorbance 600 nm (AID 1175).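 Also: recombinant parasite enzyme with a five histidine tag at its C terminus; test concentration not given here.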 Conditions: DCIP absorbance 600 nm, higher = more signal, called active from +8 up or from −8 down.
Assay [15] can be described thus: P. aeruginosa biofilm formation inhibitors, primary screen, strain PAO1, LB-PBS medium, absorbance 600 nm (AID 1176). Also: test concentration not given here. The note with it: P. aeruginosa PAO1 growth/biofilm, A600, 12 h; higher = more signal.
Assay [16] can be described thus: S. cerevisiae RM11-1a growth modifiers, primary screen, strain RM11-1a, OD600, basal, 24 h (AID 1177).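 Also: cultures grown under basal conditions with no added stressor; test concentration not given here.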 Conditions: OD600, 24 h, higher = more signal, called active from +8 up or from −8 down.
Assay [17] is described as follows: E. coli acrAB mutant growth effects, primary screen, E. coli filamentation inducers, strain DRC39, OD650, 24 h (AID 1178).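 Also: growth measured as culture turbidity by optical density at 650 nm; test concentration not given here.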 Conditions: higher = more signal, called active from +8 up or from −8 down.
Assay [18] in a line: E. coli acrAB mutant growth effects, primary screen, E. coli filamentation inducers, strain DRC39, OD650, 48 h (AID 1179).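 Also: screen aims at cell division blockers that make cells filament.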 Conditions: E. coli DRC39 delta-acrAB growth, higher = more signal, called active from +8 up or from −8 down.
Assay [19] is described as follows: RPMI8226 myeloma cell viability, profiling panel, resazurin fluorescence, basal, 24 h, PK04 Diversity Set (AID 1180).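 Also: RPMI8826 multiple myeloma cell line at 5000 cells per well; test concentration not given here.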 Conditions: higher = more signal.
For assay [20], the target named is E3 ubiquitin-protein ligase XIAP (Homo sapiens) (UniProt P98170). The experiment in a line: XIAP binders, primary screen, biophysical, small-molecule microarray, fluorescence 635 nm (AID 1181).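 Also: score merges 667 nm emission and signal to noise over triplicate slides.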 The note with it: small-molecule microarray binding, higher = more signal.
E3 ubiquitin-protein ligase XIAP (Homo sapiens), sequence (P98170 whole entry, looked up): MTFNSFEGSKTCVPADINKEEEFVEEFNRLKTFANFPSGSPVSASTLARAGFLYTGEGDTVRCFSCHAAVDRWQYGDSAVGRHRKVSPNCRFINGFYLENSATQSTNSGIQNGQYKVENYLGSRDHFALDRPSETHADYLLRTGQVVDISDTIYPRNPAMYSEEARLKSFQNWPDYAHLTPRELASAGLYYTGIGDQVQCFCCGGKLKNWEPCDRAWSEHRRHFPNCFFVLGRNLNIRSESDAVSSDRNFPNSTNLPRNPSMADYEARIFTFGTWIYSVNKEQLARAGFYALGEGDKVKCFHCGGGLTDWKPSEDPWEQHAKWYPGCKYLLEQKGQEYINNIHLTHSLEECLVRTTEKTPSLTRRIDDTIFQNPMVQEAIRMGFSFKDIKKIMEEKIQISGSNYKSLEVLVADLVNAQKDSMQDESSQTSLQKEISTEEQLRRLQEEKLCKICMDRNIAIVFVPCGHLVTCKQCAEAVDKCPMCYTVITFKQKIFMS

Dihydroorotate dehydrogenase (quinone), mitochondrial (Plasmodium falciparum (isolate 3D7)), sequence (Q08210 whole entry, looked up): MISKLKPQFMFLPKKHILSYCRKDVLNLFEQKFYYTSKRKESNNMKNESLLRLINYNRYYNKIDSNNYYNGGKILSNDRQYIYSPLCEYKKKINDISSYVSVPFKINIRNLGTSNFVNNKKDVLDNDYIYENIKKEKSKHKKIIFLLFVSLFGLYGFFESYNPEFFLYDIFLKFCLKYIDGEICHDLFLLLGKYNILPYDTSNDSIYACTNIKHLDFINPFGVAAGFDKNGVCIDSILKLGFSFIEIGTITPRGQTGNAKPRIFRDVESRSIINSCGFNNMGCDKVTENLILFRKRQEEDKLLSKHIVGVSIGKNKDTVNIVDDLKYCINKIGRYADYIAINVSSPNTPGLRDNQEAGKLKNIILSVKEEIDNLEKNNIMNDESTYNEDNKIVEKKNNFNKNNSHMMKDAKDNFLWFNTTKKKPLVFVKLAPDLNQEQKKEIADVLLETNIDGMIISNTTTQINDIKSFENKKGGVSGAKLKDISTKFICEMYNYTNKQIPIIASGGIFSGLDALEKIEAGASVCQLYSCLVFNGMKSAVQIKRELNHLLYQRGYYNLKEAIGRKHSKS

For `O=c1n(-c2ccccc2)c(=O)n2n1CC[C@@H]1C(=NOC[C@@H](O)COCc3ccco3)[C@H]3O[C@H]3[C@@H](O)[C@@H]12`, the z-score in assay [1] is -1.18 and 0.202; in assay [2], 0.581 and -0.304; in [3] it was -0.0728 and -0.713; in [4], 0.256 and -0.207; in [5], -0.246 and -0.624; in [6] it was -0.16 and -1.1. Also, the z-score was 0.127 (inactive) and -1.22 (inactive) in assay [7]; -0.135 and 0.0289 in assay [8]; 0.181 and -0.00804 in [9]; -1.03 (inactive) and -0.872 (inactive) in assay [10]; -0.618 and -0.581 in assay [11]; -0.428 (inactive) and 0.804 (inactive) in assay [12]. The z-score is 0.467 (inactive) and -0.453 (inactive) in [13]; 0.413 (inactive) and -0.455 (inactive) in [15]; -0.37 (inactive) and 0.962 (inactive) in assay [16]; -0.417 (inactive) and 0.0343 (inactive) in assay [17]; -0.802 (inactive) and -0.756 (inactive) in [18]; 0.0942 and -0.433 in [19]. In addition, the composite z-score is -2.79 (inactive) and 0.389 (inactive) in assay [14]; -0.0085 and -0.434 in assay [20].
For the compound `CCOC(=O)[C@H](Cc1ccccc1)NC(=O)CCC1CC(OC(=O)NCc2cccc3ccccc23)CC2(CCCC(COC(=O)NCCCN3CCCC3=O)O2)O1` (stereo not given in full), the z-score in assay [1] was 2.08; in assay [2], 0.0309; in assay [3], -0.93; in [4], -0.0157; in assay [5] it was -0.178; in assay [6], 0.397. Besides, the z-score in [7] was 0.17 (inactive); in [8], -0.195; in assay [9], -0.5; in assay [10] it was 0.811 (inactive); in assay [11], 0.968; in [12], -1.78 (inactive). Besides, the z-score in [13] is 1.07 (inactive); in assay [15], 0.639 (inactive); in assay [16], -0.697 (inactive); in [17] it was -0.35 (inactive); in assay [18], -0.209 (inactive); in [19], 1.75. Besides, the figures for the composite z-score in assay [14] and in assay [20] were -1.19 (inactive) and -0.336, respectively.
As for `C=CCN(C(=O)C1N(c2c(Cl)cccc2CO)C(=O)C2C(C(=O)O)C3C=CC21O3)c1ccc(OC)cc1` (stereo not given), the z-score in [1] is -0.211 and 1.87; in [2], 1.02 and 0.581; in [3], -0.915 and 1.6; in [4], 0.972 and -0.224; in assay [5] it was -0.998 and 0.529; in assay [6], -0.877 and 0.862. The z-score is -0.955 (inactive) and 0.659 (inactive) in [7]; -0.106 and -0.544 in [8]; 0.644 and 0.576 in [9]; -0.475 (inactive) and 1.02 (inactive) in [10]; -0.48 and 0.737 in assay [11]; -0.566 (inactive) and -0.241 (inactive) in assay [12]. For the same compound, the z-score in assay [13] is -1.03 (inactive) and 0.874 (inactive); in assay [15], -0.137 (inactive) and -0.428 (inactive); in [16] it was 0.344 (inactive) and -1.83 (inactive); in assay [17], -0.237 (inactive) and 1.79 (inactive); in assay [18], -0.293 (inactive) and 1.93 (inactive); in assay [19], -0.509 and 1.06. Also, the composite z-score in [14] was -0.394 (inactive) and -0.0226 (inactive); in assay [20], 0.281 and -0.152.
Take `COC(=O)C1=C(C)N(Cc2ccccc2)[C@]23O[C@](C(=O)OC)(C(=O)N2[C@@H]1c1ccccc1)[C@@H](c1ccccc1)[C@@H]3C(=O)c1ccccc1`: the z-score is 0.668 and 0.418 in assay [1]; 1.64 and 0.204 in assay [2]; 0.344 and 0.832 in assay [3]; 0.54 and 0.391 in assay [4]; -0.0139 and 0.294 in assay [5]; 2.68 and 2.31 in [6]. In addition, the z-score in assay [7] is 1.13 (inactive) and 0.417 (inactive); in [8], 0.535 and -0.253; in assay [9], -0.00272 and 0.667; in assay [10] it was 0.266 (inactive) and 1.05 (inactive); in [11], 1.07 and 0.475; in [12] it was -1.84 (inactive) and -0.926 (inactive). In addition, the z-score in [13] was 0.876 (inactive) and 0.459 (inactive); in [15], -0.0933 (inactive); in assay [16] it was -1.37 (inactive) and -0.224 (inactive); in assay [17] it was -0.603 (inactive) and 0.788 (inactive); in assay [18] it was -0.263 (inactive) and 0.547 (inactive); in assay [19] it was 0.56 and 0.48. Further, the composite z-score is 0.78 (inactive) and 0.324 (inactive) in assay [14]; -0.209 and 0.0264 in assay [20].
In the case of `CCOC(=O)NN=C1C[C@@H](O)[C@@H](O)[C@@H]2[C@@H]3C(=O)N(Cc4ccccc4)C(=O)[C@@H]3CC[C@@H]12`, the z-score in assay [1] was -0.226; in assay [2] it was -0.0135; in assay [3], -1.29; in assay [4], 0.599; in [5], -0.461; in assay [6], 0.548. Also, the z-score is 0.152 (inactive) in [7]; 0.387 in assay [8]; -0.979 in assay [9]; 0.0002 (inactive) in assay [10]; 0.213 in [11]; 0.331 (inactive) in [12]. In addition, the z-score is -1.17 (inactive) in assay [13]; 0.529 (inactive) in assay [15]; 0.371 (inactive) in [16]; 0.199 (inactive) in assay [17]; -0.951 (inactive) in [18]; 0.561 in assay [19]. Besides, the composite z-score in [14] is 0.0897 (inactive); in [20], 1.34.
Take `O=C1C[C@]2(c3ccc([N+](=O)[O-])cc3)C(=O)N(Cc3ccccc3)c3cc(CO)ccc3[C@H]2N1C1CCCCC1`: the z-score in assay [1] was -0.8 and 0.627; in assay [2], 0.43 and 1.53; in assay [3], -1.3 and 0.0974; in assay [4], -0.514 and -2.14; in [5] it was -0.684 and -2.65; in assay [6], -0.236 and 0.352. Besides, the z-score in [7] is -0.0101 (inactive) and -0.0655 (inactive); in [8] it was -0.469 and -0.544; in assay [9], -0.152 and -0.189; in assay [10] it was 0.466 (inactive) and -0.352 (inactive); in [11], 0.981 and -0.766; in [12] it was -0.0998 (inactive) and -0.919 (inactive). Moreover, the z-score is 0.0351 (inactive) and -0.743 (inactive) in assay [13]; 0.599 (inactive) and 1.21 (inactive) in assay [15]; 0.029 (inactive) and -0.21 (inactive) in assay [16]; 0.512 (inactive) and 0.2 (inactive) in assay [17]; 0.566 (inactive) and -0.0186 (inactive) in assay [18]; 0.702 and -0.966 in [19]. The composite z-score in [14] is -2.77 (inactive) and 0.496 (inactive); in assay [20], 2.56 and 0.144.

These data come from PubChem BioAssay.
